Measured values taken from the supplement of paper PMC12808144.

system: Mel-DCC-11-R; test: cell viability relative to DMSO control (fraction of DMSO control); higher = less cytotoxic, active = 0.8 or less; settings: 1 µM; 120 h; vemurafenib co-treatment 0 µM
Protocol: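 Same 315-drug TargetMol library at 1 µM in duplicate, 120 h, ATPlite luminescence normalised to DMSO controls, on the vemurafenib-resistant subline Mel-DCC-11-R cultured alone or with 8 µM vemurafenib co-treatment (Mel-DCC-11-R + V).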

Structure (SMILES) | cell viability
C[C@]12CC[C@H]3[C@@H](CC[C@@]45O[C@@H]4C(O)=C(C#N)C[C@]35C)[C@@H]1CC[C@@H]2O [Trilostane] | 1.03 (inactive)
C/C=C(\C)C(=O)N[C@@H](c1ccccc1)[C@@H](O)C(=O)O[C@H]1C[C@@]2(O)[C@@H](OC(=O)c3ccccc3)[C@@H]3[C@]4(OC(C)=O)CO[C@@H]4C[C@H](O)[C@@]3(C)C(=O)[C@H](OC(C)=O)C(=C1C)C2(C)C [Cephalomannine] | 0.99 (inactive)
Cl.Cn1c(CCCC(=O)O)nc2cc(N(CCCl)CCCl)ccc21 [Bendamustine hydrochloride] | 0.822 (inactive)

same assay, conditions: 1 µM; 120 h; vemurafenib co-treatment 8 µM

Structure (SMILES) | cell viability
C[C@]12CC[C@H]3[C@@H](CC[C@@]45O[C@@H]4C(O)=C(C#N)C[C@]35C)[C@@H]1CC[C@@H]2O [Trilostane] | 1.05 (inactive)
C/C=C(\C)C(=O)N[C@@H](c1ccccc1)[C@@H](O)C(=O)O[C@H]1C[C@@]2(O)[C@@H](OC(=O)c3ccccc3)[C@@H]3[C@]4(OC(C)=O)CO[C@@H]4C[C@H](O)[C@@]3(C)C(=O)[C@H](OC(C)=O)C(=C1C)C2(C)C [Cephalomannine] | 0.638 (active)
Cl.Cn1c(CCCC(=O)O)nc2cc(N(CCCl)CCCl)ccc21 [Bendamustine hydrochloride] | 1.04 (inactive)
